Records with an inconclusive call do not appear. Active and inactive are the calls of the source. Unless noted, calls follow the shape of the dose curve; as a rule, active = well fitted curve in the direction sought with a large enough effect in the repeat runs; inconclusive = weak or mixed curves; inactive = no such curve, though single readings can be large; an effect the other way counts as inactive or inconclusive.
How the values were obtained:
[1] = target: Acetylcholinesterase (Homo sapiens) (UniProt P22303); assay: Acetylcholinesterase (AChE) small molecule antagonists: enzyme-based qHTS assay (AID 1347397; calls by dose curve; also: nearly all actives have a fitted effect of over 55% in size); details: Potency: AChE enzyme activity inhibition
Chain of Acetylcholinesterase (Homo sapiens) (P22303 whole entry, looked up): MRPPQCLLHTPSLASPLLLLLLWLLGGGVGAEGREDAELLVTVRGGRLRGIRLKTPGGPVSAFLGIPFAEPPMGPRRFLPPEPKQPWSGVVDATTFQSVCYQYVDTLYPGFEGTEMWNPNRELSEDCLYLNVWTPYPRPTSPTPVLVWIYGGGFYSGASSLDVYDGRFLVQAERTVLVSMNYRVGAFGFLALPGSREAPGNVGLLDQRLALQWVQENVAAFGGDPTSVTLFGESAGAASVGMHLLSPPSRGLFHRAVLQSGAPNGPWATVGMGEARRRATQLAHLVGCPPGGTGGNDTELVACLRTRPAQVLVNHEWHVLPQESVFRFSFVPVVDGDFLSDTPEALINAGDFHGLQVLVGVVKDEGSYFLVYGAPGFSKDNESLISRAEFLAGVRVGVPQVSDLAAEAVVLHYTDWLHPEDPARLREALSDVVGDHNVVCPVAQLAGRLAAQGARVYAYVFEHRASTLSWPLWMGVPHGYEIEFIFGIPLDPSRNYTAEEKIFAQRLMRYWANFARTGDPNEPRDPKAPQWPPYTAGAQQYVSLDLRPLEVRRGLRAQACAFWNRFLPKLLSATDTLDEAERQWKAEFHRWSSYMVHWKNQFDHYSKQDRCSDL
Method in brief: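 Recombinant human AChE (50 mU/mL) preincubated with compound 30 min at room temperature; acetylthiocholine plus DTNB then added, and thiocholine formation read colorimetrically after 10 min at room temperature. DMSO served as vehicle control.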

[2] = target: Acetylcholinesterase (Homo sapiens) (UniProt P22303); assay: Acetylcholinesterase (AChE) small molecule antagonists: fluorescence cell-based qHTS assay (AID 1347398; calls by dose curve; also: nearly all actives have a fitted effect of over 50% in size); details: Potency: AChE activity
Method in brief: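 SH-SY5Y cells (2000/well), attached overnight, incubated with compound 30 min at 37 C. Acetylthiocholine plus Thiolite Green then added for 40 min at room temperature. Thiocholine fluorescence (Ex/Em 490/520 nm) reports cellular AChE activity.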

[3] = target: Acetylcholinesterase (Homo sapiens) (UniProt P22303); assay: Acetylcholinesterase (AChE) small molecule antagonists: enzyme-based qHTS assay with human liver microsomes (AID 1347399; calls by dose curve; also: nearly all actives have a fitted effect of over 60% in size); details: Potency: qHTS inhibition
Method in brief: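 Recombinant human AChE (50 mU/mL in the enzyme mix) and human liver microsomes (0.25 mg/mL final) were preincubated with compound and NADPH (0.25 mg/mL final) for 30 min at 37 C. Acetylthiocholine/DTNB was then added; thiocholine was read colorimetrically after 10 min at room temperature.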

[4] = target: Cytochrome P450 2D6 (Homo sapiens) (UniProt P10635); assay: Cytochrome P450 Family 2 Subfamily D Member 6 (CYP2D6) small molecule antagonists: luciferase reporter qHTS assay (AID 1671196); also: nearly all actives have a fitted effect of over 50% in size; also: potency is read from the fitted curve at half-maximal effect
Chain of Cytochrome P450 2D6 (Homo sapiens) (P10635 whole entry, looked up): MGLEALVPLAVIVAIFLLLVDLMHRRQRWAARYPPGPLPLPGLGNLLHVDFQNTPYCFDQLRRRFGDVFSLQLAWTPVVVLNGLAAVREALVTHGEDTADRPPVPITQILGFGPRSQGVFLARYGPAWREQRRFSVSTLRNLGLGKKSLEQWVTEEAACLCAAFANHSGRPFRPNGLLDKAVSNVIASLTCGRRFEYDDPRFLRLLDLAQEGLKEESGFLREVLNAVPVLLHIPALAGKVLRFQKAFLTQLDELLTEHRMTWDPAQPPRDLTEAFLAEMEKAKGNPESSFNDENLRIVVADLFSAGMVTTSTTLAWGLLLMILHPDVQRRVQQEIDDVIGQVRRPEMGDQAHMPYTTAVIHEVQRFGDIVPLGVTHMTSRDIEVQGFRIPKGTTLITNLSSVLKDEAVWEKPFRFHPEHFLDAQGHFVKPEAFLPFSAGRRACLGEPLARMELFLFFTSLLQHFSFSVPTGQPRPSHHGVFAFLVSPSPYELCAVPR
Method in brief: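 CYP2D6 enzyme–substrate mix was held with compound for 10 min at room temperature, then NADPH regeneration solution was added and the reaction ran 1 h at room temperature. Luciferin product was detected by luminescence after 20 min with detection reagent.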

[5] = target: Cytochrome P450 2C9 (Homo sapiens) (UniProt P11712); assay: Cytochrome P450 Family 2 Subfamily C Member 9 (CYP2C9) small molecule antagonists: luciferase reporter qHTS assay (AID 1671198); also: nearly all actives have a fitted effect of over 50% in size; also: potency is read from the fitted curve at half-maximal effect
Chain of Cytochrome P450 2C9 (Homo sapiens) (P11712 whole entry, looked up): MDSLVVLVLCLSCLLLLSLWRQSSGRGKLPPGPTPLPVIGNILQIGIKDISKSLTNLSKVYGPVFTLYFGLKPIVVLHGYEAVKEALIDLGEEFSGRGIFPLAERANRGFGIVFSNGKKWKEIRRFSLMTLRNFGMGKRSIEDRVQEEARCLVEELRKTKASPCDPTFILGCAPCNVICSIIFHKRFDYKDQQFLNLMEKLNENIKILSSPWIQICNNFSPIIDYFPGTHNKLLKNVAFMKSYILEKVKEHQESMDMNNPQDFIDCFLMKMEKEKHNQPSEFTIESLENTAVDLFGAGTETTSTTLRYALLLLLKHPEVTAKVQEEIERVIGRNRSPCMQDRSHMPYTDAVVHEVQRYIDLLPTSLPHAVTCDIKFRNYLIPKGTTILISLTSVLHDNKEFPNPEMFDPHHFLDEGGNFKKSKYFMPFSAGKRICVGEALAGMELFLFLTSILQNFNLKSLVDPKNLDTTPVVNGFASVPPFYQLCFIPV
Method in brief: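 P450-Glo proluciferin substrate with CYP2C9 enzyme; 10 min RT preincubation, then NADPH regeneration 1 h at 37C; luciferin detection reagent 20 min RT, luminescence in relative luminescence units.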

[6] = target: Cytochrome P450 1A2 (Homo sapiens) (UniProt P05177); assay: Cytochrome P450 Family 1 Subfamily A Member 2 (CYP1A2) small molecule antagonists: luciferase reporter qHTS assay (AID 1671199); also: nearly all actives have a fitted effect of over 50% in size; also: potency is read from the fitted curve at half-maximal effect
Chain of Cytochrome P450 1A2 (Homo sapiens) (P05177 whole entry, looked up): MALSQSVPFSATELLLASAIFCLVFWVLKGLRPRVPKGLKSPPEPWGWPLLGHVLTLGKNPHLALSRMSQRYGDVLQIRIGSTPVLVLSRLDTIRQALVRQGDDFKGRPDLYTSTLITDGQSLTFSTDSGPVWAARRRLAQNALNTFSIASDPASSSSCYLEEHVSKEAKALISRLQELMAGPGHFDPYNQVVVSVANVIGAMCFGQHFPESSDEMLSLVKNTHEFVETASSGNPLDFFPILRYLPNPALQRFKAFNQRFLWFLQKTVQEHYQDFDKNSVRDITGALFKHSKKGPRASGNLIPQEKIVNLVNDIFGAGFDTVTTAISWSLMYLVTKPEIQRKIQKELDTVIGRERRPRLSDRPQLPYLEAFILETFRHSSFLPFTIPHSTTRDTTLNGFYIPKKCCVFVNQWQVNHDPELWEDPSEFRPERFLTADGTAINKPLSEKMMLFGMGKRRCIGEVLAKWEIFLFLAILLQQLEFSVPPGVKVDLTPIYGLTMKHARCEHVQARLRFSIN
Method in brief: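 Human CYP1A2 activity measured with a P450-Glo proluciferin substrate; compounds in DMSO preincubated 10 min at room temperature with enzyme-substrate mix, then NADPH regeneration system added for 1 h. Luciferin detection reagent, 20 min, luminescence read.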

[7] = target: Cytochrome P450 2C19 (Homo sapiens) (UniProt P33261); assay: Cytochrome P450 Family 2 Subfamily C Member 19 (CYP2C19) small molecule antagonists: luciferase reporter qHTS assay (AID 1671197); also: nearly all actives have a fitted effect of over 65% in size; also: potency is read from the fitted curve at half-maximal effect
Chain of Cytochrome P450 2C19 (Homo sapiens) (P33261 whole entry, looked up): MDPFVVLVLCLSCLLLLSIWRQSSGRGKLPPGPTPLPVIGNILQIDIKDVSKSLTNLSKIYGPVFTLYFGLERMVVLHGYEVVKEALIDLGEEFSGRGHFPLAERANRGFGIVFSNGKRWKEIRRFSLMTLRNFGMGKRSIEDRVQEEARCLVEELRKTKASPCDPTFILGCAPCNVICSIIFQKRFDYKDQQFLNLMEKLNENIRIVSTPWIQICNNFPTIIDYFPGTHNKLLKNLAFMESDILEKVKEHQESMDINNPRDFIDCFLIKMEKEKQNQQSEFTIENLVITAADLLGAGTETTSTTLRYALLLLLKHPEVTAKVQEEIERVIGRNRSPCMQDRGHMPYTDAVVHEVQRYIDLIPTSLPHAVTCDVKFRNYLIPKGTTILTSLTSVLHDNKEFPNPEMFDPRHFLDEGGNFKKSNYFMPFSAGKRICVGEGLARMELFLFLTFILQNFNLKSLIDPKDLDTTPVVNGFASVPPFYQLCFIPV
Method in brief: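 Luminescent readout of CYP2C19 activity: luciferin product detected 20 min after adding detection reagent. Before that, compound and enzyme-substrate mix preincubated 10 min at room temperature; NADPH-regenerating system started a 1 h, 37C reaction. Ketoconazole as positive control.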

[8] = target: Voltage-gated inwardly rectifying potassium channel KCNH2 (Homo sapiens) (UniProt Q12809); assay: Human Ether-a-go-go-Related Gene (hERG) channel small molecule antagonists: fluorescence cell-based qHTS assay (AID 1671200); also: nearly all actives have a fitted effect of over 50% in size; also: potency is read from the fitted curve at half-maximal effect
Chain of Voltage-gated inwardly rectifying potassium channel KCNH2 (Homo sapiens) (Q12809 whole entry, looked up): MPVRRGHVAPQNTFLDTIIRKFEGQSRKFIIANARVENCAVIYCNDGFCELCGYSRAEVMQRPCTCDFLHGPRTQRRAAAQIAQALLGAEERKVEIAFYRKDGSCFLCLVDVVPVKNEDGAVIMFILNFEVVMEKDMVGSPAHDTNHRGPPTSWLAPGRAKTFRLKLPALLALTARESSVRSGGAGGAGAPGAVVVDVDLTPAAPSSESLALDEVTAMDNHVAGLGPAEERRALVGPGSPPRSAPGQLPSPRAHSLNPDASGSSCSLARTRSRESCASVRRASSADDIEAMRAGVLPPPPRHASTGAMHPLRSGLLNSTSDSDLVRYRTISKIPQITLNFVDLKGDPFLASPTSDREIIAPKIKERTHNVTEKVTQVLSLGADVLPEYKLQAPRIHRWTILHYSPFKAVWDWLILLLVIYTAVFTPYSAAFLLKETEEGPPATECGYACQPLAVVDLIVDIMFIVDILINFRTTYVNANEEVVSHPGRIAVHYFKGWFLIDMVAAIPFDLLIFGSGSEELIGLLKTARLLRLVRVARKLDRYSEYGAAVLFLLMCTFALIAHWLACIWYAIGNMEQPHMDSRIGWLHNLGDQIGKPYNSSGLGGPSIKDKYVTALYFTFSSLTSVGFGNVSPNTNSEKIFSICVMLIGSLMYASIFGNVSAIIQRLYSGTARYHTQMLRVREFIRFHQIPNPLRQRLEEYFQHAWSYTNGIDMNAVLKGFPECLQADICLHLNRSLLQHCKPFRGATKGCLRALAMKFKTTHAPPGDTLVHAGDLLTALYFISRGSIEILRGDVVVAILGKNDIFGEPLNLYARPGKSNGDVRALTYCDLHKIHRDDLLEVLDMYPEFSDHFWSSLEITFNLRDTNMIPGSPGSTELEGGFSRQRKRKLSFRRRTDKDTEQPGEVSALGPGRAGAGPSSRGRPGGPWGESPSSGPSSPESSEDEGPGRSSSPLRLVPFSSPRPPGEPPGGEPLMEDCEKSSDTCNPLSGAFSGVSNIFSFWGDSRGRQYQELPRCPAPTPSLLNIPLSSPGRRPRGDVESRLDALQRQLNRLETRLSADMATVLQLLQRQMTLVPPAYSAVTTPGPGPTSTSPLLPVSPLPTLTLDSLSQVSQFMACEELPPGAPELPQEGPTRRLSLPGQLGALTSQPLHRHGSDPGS
Method in brief: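 Thallium served as the potassium surrogate; its influx into dye-loaded U2OS cells carrying the channel was measured by fluorescence over 2 min.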

[9] = target: Cytochrome P450 3A4 (Homo sapiens) (UniProt P08684); assay: Cytochrome P450 Family 3 Subfamily A Member 4 (CYP3A4) small molecule antagonists: luciferase reporter qHTS assay (AID 1671201)
Chain of Cytochrome P450 3A4 (Homo sapiens) (P08684 whole entry, looked up): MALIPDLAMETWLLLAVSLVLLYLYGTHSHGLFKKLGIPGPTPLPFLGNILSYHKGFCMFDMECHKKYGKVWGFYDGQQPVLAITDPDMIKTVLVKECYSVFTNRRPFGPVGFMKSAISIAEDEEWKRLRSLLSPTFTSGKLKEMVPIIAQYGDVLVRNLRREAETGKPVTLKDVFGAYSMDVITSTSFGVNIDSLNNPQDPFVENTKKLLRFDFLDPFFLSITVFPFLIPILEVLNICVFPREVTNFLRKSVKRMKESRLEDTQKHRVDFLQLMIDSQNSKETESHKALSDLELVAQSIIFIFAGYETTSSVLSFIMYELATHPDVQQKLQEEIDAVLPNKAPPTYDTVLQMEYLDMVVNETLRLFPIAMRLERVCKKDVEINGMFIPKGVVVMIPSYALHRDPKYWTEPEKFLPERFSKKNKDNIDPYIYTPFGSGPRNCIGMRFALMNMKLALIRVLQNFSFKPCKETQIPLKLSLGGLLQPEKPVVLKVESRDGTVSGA
Method in brief: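 Relative luminescence units after 20 min with luciferin detection reagent served as read-out. Beforehand, CYP3A4 turned over a proluciferin substrate for 1 h at room temperature with NADPH regeneration, following 10 min compound preincubation.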

Measured: Potency

C#CCN1C(=O)COc2cc(F)c(N3C(=O)C4=C(CCCC4)C3=O)cc21
inactive: [1] | [2] | [3]
active: [4] 44.8 µM | [5] 71 µM | [6] 3.99 µM

[As]#[In]
not listed: [5] | [9]
inactive: all other assays above

O=C(O)C(Br)CBr (configuration not stated)
active: [4] 36.2 µM | [6] 64.4 µM
not listed: [5] | [9]
inactive: all other assays above

Cc1cc(C)nc(Nc2ccccc2)n1
active: [7] 79.6 µM | [6] 6.33 µM
not listed: [5]
inactive: all other assays above

O=NN1CCCCC1
active: [7] 35.4 µM
not listed: [5] | [9]
inactive: all other assays above

Cc1cccc(C#N)c1
not listed: [6]
inactive: all other assays above

CCCCN(CCCCO)N=O
not listed: [5] | [8] | [9]
inactive: all other assays above

C[C@]1(O)CC[C@H]2[C@@H]3CCC4=CC(=O)CC[C@]4(C)[C@@]3(F)[C@@H](O)C[C@@]21C
active: [7] 71.4 µM
not listed: [5] | [6]
inactive: all other assays above

CC(N)=S
active: [7] 71 µM
not listed: [5] | [6]
inactive: all other assays above

O=C(CCCN1CCC(n2c(=O)[nH]c3ccccc32)CC1)c1ccc(F)cc1
active: [4] 8.71 µM | [8] 1.51 µM
not listed: [5] | [9]
inactive: all other assays above

COc1cc(OC)nc(NC(=O)NS(=O)(=O)c2ncccc2OCC(F)(F)F)n1
not listed: [5] | [6] | [7]
inactive: all other assays above

CC1=NNC(=O)N(/N=C/c2cccnc2)C1
active: [6] 35.6 µM
inactive: [1] | [2] | [3] | [4] | [8]

CCC#N
not listed: [6] | [7] | [9]
inactive: all other assays above

CCCCc1ccc(O)cc1
inactive: [1] | [2] | [3] | [4] | [8]

CCOC(=O)/C=C(C)/C=C/C[C@@H](C)CCCC(C)C
active: [7] 28.3 µM | [5] 15.9 µM
inactive: [1] | [2] | [3]

CCOC(=O)C1(c2ccccc2)CCN(CCc2ccc(N)cc2)CC1
active: [4] 3.47 µM | [8] 19 µM
inactive: [1] | [2] | [3] | [6]

CC1COC2(c3ccccc3Cl)c3cc(Cl)ccc3NC(=O)CN12 (configuration not stated)
active: [7] 4.36 µM | [5] 27.5 µM
inactive: [1] | [2] | [3] | [6]

O=C(Nc1ccccc1)N(Cc1ccc(Cl)cc1)C1CCCC1
active: [7] 7.1 µM | [5] 15.9 µM | [6] 15.9 µM | [8] 38.9 µM
inactive: [1] | [2] | [3]

From PubChem BioAssay (Tox21)
